Experimental data published in PubChem BioAssay AID778 (Sanford-Burnham Center for Chemical Genomics, 2007).
The campaign covered roughly 96,000 compounds. About 20,000 (21%) were called active. Only a sample is shown. A number with no mark means an inactive call.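 How the source made its calls: active means CYP2C19 inhibition above a set limit at 5 µM in the primary screen (cut at about 50% in these data); inactive means the rest.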

The compounds below were run against Cytochrome P450 2C19 (Homo sapiens) (UniProt P33261) (assay: blockers of cytochrome P450 2C19 activity – biochemical, luminescence, ADME assay, primary screen (AID 778;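 further: plate controls were negative control wells for no effect and 2.5 mM tranylcypromine positive control for full effect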)). Settings: CYP2C19 Supersomes, luciferin-H EGE luminescence, 30 min; at 5 µM; stronger effect = higher value.
Chain of Cytochrome P450 2C19 (Homo sapiens) (P33261 whole entry, looked up): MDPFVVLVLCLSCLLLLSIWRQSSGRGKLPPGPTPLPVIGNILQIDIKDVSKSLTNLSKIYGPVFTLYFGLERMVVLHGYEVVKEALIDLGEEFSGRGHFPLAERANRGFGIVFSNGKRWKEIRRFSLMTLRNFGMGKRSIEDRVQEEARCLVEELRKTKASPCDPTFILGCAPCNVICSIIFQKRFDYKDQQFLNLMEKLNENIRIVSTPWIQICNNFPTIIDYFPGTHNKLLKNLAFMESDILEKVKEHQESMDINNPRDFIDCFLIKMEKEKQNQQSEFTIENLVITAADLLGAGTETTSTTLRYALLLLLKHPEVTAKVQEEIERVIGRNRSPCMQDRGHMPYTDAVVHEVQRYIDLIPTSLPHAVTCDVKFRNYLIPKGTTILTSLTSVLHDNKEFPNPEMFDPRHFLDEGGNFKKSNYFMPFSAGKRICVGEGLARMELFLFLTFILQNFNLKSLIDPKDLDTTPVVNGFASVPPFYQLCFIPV

Row | SMILES | inhibition
1 | CCC(=O)Nc1ccccc1C(=O)N1CCN(Cc2ccccc2)CC1 | 65% (active)
2 | NC(=NC(=O)c1ccccc1)C1=C(O)CCC1=O | -8%
3 | Cc1ccc(-c2nnc(C)c(N3CC(C)OC(C)C3)n2)cc1 (stereo unspecified) | 7.3%
4 | CC(=O)c1cc(NC(=O)c2ccccc2)c(=O)oc1/C=C/N(C)C | 0.3%
5 | Cc1occc1C(=O)Nc1nnc(C2CCCCC2)s1 | -3.5%
6 | O=C(CC1CCCCC1)Nc1c2c(nn1-c1ccc(F)cc1)CS(=O)(=O)C2 | 5%
7 | COC(=O)c1ccc(Sc2ccc(F)cc2)c(N)c1 | 94.3% (active)
8 | CCOC(=O)COc1cc(OCC(=O)OCC)c2c(=O)cc(-c3ccccc3)oc2c1 | 46.7%
9 | CCOC(=O)c1cc2n(c1C)-c1ccccc1C2=O | 17.8%
10 | CCCCn1nnnc1NCc1cc(OC)c(OC)c(OC)c1 | 79.8% (active)
11 | Cc1ccc(C)c2[nH]c(=O)c(CCNC(=O)CC(C)C)cc12 | 29.7%
12 | COc1ccc(-c2cc(C)nc3nc(N)nn23)cc1 | -16.3%
13 | COCCOC(=O)C1=C(C)Nc2nc(C)nn2C1c1ccccc1 (stereo unspecified) | 17.9%
14 | CCOC(=O)c1sc(C)c2c1NC(C)(c1cccc3ccccc13)NC2=O (stereo unspecified) | 82% (active)
15 | COc1ccccc1-c1nnc(SCC(=O)N2CC(C)CC(C)C2)o1 (stereo unspecified) | 49.2%
16 | Cc1ccc(C)n1-c1ccncc1 | 56.5% (active)
17 | CCC(=O)N(Cc1cc2cc(OC)ccc2[nH]c1=O)c1ccccc1C | 21.8%
18 | N#Cc1nc(N)nc(N(c2ccccc2)c2ccccc2)n1 | 10.4%

Row | SMILES | inhibition
19 | Cc1cccc(NC(=O)c2ccc3ccccc3n2)n1 | 22.7%
20 | CCOc1ccc(NC(=O)N2CC=C(n3c(=O)[nH]c4ccccc43)CC2)cc1 | 11.1%
21 | COc1ccc(C(=O)N2CCC(C(=O)Nc3cccc(C)c3)CC2)cc1OC | -3.6%
22 | CCN1CCN(c2c(Cl)cccc2NC(=O)c2ccc(Br)o2)CC1 | 16%
23 | COC(=O)CSc1nnc(-c2cccnc2)o1 | 7.2%
24 | CCCS(=O)(=O)Nc1c(C(=O)O)[nH]c2ccccc12 | 11.8%
25 | COc1ccc(C(c2nnnn2Cc2cccs2)N2CCN(c3ccccc3)CC2)cc1OC (stereo unspecified) | 69.8% (active)
26 | Cc1cccc(NC(=O)CSc2nc3c(c(=O)[nH]2)CCCC3)c1C | 17.6%
27 | N#C/C(=C\c1ccccc1)c1n[nH]c(Cn2cncn2)n1 | 23.3%
28 | Cc1cc(C)n(C(=O)c2ccc(S(=O)(=O)N3CCCC3)cc2)n1 | 68.7% (active)
29 | C=CCSc1nc2c(c(=O)[nH]1)C(C(C)C)C(C#N)=C(N)O2 (stereo unspecified) | -15.8%
30 | COc1ccc(S(=O)(=O)N(C)CC(=O)Nc2ccc3c(c2)OCCO3)cc1OC | 21.9%
31 | Nc1nnnn1/N=C/c1cccs1 | 1.7%
32 | CCc1nc(C)ccc1OCC(=O)N(CC)CC | 0.2%
33 | CCOc1ccc(S(=O)(=O)n2ccnc2)c2ccccc12 | 66.5% (active)
34 | CCCn1c(=O)c(-c2ccccc2)c(O)c2ccccc21 | -13.5%
35 | Cc1nc(NNC(=O)c2ccccc2)cc(-c2ccccc2)n1 | -0.2%
36 | COc1ccc(-n2c(SCC(=O)OC(C)C)nnc2-c2ccccn2)cc1 | 12%
